In PubChem BioAssay (EPA / NIEHS):
Inconclusive results are not listed. Calls of active or inactive are those of the source. The calls were made as follows, unless noted: active = hit-call score of the fitted dose curve at least 0.9, where 1 is the maximum; inactive = score below 0.9.

Assays:
[1] = ACEA_ER_80hr: ACEA Biosciences xCELLigence Real-Time Cell Analysis on Estrogen Receptor Agonism for Proliferation (AID 2282667; active = hit-call score of the fitted dose curve at least 0.9, where 1 is the maximum); details: T47D proliferation, impedance (xCELLigence), 80 h
Outline: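 Real-time impedance growth kinetics of human T-47D breast cells read 80 h after dosing, gain-of-signal fitted relative to DMSO. Compounds: 1:4 serial series, top final concentration 100 uM, n = 2.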

[2] = APR_HepG2_CellLoss_1hr: Apredica 1-hour HepG2 Assay for Cell Loss (AID 2282668); details: high-content imaging;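 also: curves fitted both ways against DMSO so gain or loss of cells counts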
Outline: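 HepG2 cells were treated for 1 h with compound at 0.39–200 uM, in duplicate, in 0.5% DMSO. After formaldehyde fixation, Hoechst 33342-stained nuclei were imaged on an ArrayScan to count cells. Data were fitted bidirectionally versus DMSO.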

[3] = APR_HepG2_NuclearSize_1hr: Apredica 1-hour HepG2 Assay for Nuclear Size (AID 2282670); details: high-content imaging, actives raise or lower the signal
Outline: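 HepG2 cells dosed 1 hr with 0.39–200 uM compound (0.5% DMSO), formaldehyde-fixed, Hoechst 33342-stained and imaged at 20x; nuclear diameter from nuclear stain, fitted bidirectionally against DMSO.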

[4] = APR_HepG2_p53Act_1hr: Apredica 1-hour HepG2 Assay for p53 Activation (AID 2282671); details: high-content imaging, actives raise or lower the signal
Outline: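 HepG2 cells treated 1 h with compound at 0.39–200 uM (10 concentrations, duplicate) in 0.5% DMSO. Formaldehyde-fixed, permeabilised cells immunostained for p53 with Hoechst 33342; high-content imaging, bidirectional fit versus DMSO.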

[5] = APR_HepG2_MitoticArrest_1hr: Apredica 1-hour HepG2 Assay for Mitotic Arrest (AID 2282672); details: high-content imaging, actives raise or lower the signal
Outline: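 HepG2 cells exposed 1 hr to compounds at 0.39–200 uM (0.5% v/v DMSO final), then fixed in 3.7% formaldehyde and immunostained for phospho-histone H3 with Hoechst 33342. Mitotic arrest scored by automated fluorescence imaging, fitted bidirectionally versus DMSO.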

[6] = APR_HepG2_P-H2AX_1hr: Apredica 1-hour HepG2 Assay for H2AX Phosphorylation (AID 2282673); details: high-content imaging, actives raise or lower the signal
Outline: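 HepG2 dosed 1 hr at 0.39-200 uM (0.5% DMSO final), duplicate. Fixed in 3.7% formaldehyde, Triton permeabilized, immunostained for phospho-histone H2A.x (1:200) with Hoechst 33342; ArrayScan 20x imaging, bidirectional fit vs DMSO.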

[7] = APR_HepG2_MitoMass_1hr: Apredica 1-hour HepG2 Assay for Mitochondrial Mass (AID 2282674); details: high-content imaging, actives raise or lower the signal
Outline: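 HepG2 cells dosed 1 hr with 0.39-200 uM compound (0.5% DMSO), duplicate wells. Mitochondria stained with 250 nM MitoTracker Red CMXRos for 30 min before formaldehyde fixation, imaged at 20x by ArrayScan; bidirectional fit versus DMSO.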

[8] = APR_HepG2_StressKinase_1hr: Apredica 1-hour HepG2 Assay for Stress Kinase (AID 2282906); details: HepG2 stress kinase (phospho-c-Jun) imaging, actives raise or lower the signal
Outline: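 HepG2 cells dosed 0.39-200 uM (0.5% DMSO) for 1 h, then formaldehyde-fixed. Stress kinase read by phospho-c-Jun immunofluorescence using high-content imaging; bidirectional fit vs DMSO.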

[9] = APR_HepG2_NuclearSize_24hr: Apredica 24-hour HepG2 Assay for Nuclear Size (AID 2282907); details: high-content imaging, actives raise or lower the signal
Outline: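 HepG2 cells exposed 24 h to compounds at 0.39–200 uM (0.5% DMSO), fixed, Hoechst 33342 stained and imaged at 20x; nuclear diameter measured by automated image analysis, fitted bidirectionally against DMSO controls.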

[10] = APR_HepG2_CellLoss_24hr: Apredica 24-hour HepG2 Assay for Cell Loss (AID 2282908); details: high-content imaging
Outline: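 HepG2 cells exposed 24 hr to 0.39–200 uM compound in duplicate at 0.5% v/v final DMSO. Cells fixed in 3.7% formaldehyde and Hoechst 33342-stained. Cell number came from nuclear imaging at 20x. Bidirectional fit versus DMSO.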

[11] = APR_HepG2_MicrotubuleCSK_24hr: Apredica 24-hour HepG2 Assay for Microtubule CSK Stabilty (AID 2282909); details: HepG2 microtubule cytoskeleton imaging, actives raise or lower the signal
Outline: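 HepG2 cells were treated 24 hr with compound at 0.39–200 uM in duplicate (0.5% DMSO final), then fixed and permeabilized. Alpha-tubulin immunofluorescence was imaged by high-content microscopy, with bidirectional fitting against DMSO and taxol as positive control.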

[12] = APR_HepG2_MitoticArrest_24hr: Apredica 24-hour HepG2 Assay for Mitotic Arrest (AID 2282910); details: high-content imaging, actives raise or lower the signal
Outline: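 Compounds are dosed onto HepG2 cells across ten concentrations up to 200 uM for 24 hr. Cells are then fixed in 3.7% formaldehyde, permeabilised, and labelled for phospho-histone H3 and nuclei; images are scored by cell cycle analysis and fitted bidirectionally relative to DMSO.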

[13] = APR_HepG2_MitoMembPot_24hr: Apredica 24-hour HepG2 Assay for Mitochondrial Membrane Potential (AID 2282911); details: imaging, actives raise or lower the signal
Outline: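 Mitochondrial membrane potential imaged via MitoTracker Red CMXRos (250 nM, 30 min pre-fixation) in fixed HepG2 cells with Hoechst nuclear identification. Ten concentrations 0.39–200 uM, 24 h treatment, 0.5% DMSO; CCCP as positive control.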

[14] = APR_HepG2_MitoMass_24hr: Apredica 24-hour HepG2 Assay for Mitochondrial Mass (AID 2282912); details: high-content imaging, actives raise or lower the signal
Outline: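 HepG2 cells exposed 24 hr to 0.39–200 uM compound, 0.5% v/v DMSO, in duplicate. Stained before fixation with 250 nM MitoTracker Red CMXRos for 30 min, then imaged at 20x with Hoechst nuclei. Fitted in both directions against DMSO.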

[15] = APR_HepG2_p53Act_24hr: Apredica 24-hour HepG2 Assay for p53 Activation (AID 2282913); details: high-content imaging, actives raise or lower the signal;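 also: p53 protein immunofluorescence averaged per cell in HepG2 with Hoechst nuclei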
Outline: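 Fluorescence imaging of formaldehyde-fixed HepG2 cells labelled for p53 and with Hoechst, 24 h after dosing (0.39–200 uM, duplicate wells, 0.5% v/v DMSO). Signal fitted in both directions relative to DMSO.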

[16] = APR_HepG2_CellCycleArrest_72hr: Apredica 72-hour HepG2 Assay for Cell Cycle Arrest (AID 2282914); details: high-content imaging, actives raise or lower the signal
Outline: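 Read-out: nuclear DNA content from Hoechst 33342 high-content imaging (20x, six fields/well) after 3.7% formaldehyde fixation, fitted bidirectionally against DMSO. Treatment was 72 h in HepG2, ten concentrations 0.39–200 uM, duplicate, 0.5% DMSO.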

[17] = APR_HepG2_CellCycleArrest_24hr: Apredica 24-hour HepG2 Assay for Cell Cycle Arrest (AID 2282905); details: imaging, actives raise or lower the signal;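 also: cell cycle arrest scored as ratio of 2N to 4N nuclear DNA content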
Outline: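 Compounds at 0.39–200 uM (0.5% DMSO) for 24 h, then fixed and Hoechst 33342 stained. Cell-cycle analysis of nuclear DNA content by high-content imaging, fitted bidirectionally versus DMSO.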

[18] = APR_HepG2_MitoMembPot_1hr: Apredica 1-hour HepG2 Assay for Mitochondrial Membrane Potential (AID 2282675); details: imaging, actives raise or lower the signal
Outline: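 HepG2 cells dosed 1 hour with 0.39–200 uM compound in duplicate, 0.5% DMSO final. MitoTracker Red CMXRos (250 nM, 30 min) loaded before formaldehyde fixation; fluorescence quantified by high-content imaging, bidirectional fitting versus DMSO.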

[19] = APR_HepG2_MicrotubuleCSK_1hr: Apredica 1-hour HepG2 Assay for Microtubule CSK Stabilty (AID 2282669); details: HepG2 microtubule cytoskeleton imaging, actives raise or lower the signal
Outline: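 HepG2 cells exposed 1 h to 0.39–200 uM compound (0.5% DMSO, duplicates), then formaldehyde-fixed, permeabilized and immunostained for alpha-tubulin with Hoechst nuclei. Imaged by ArrayScan high-content analysis; bidirectional fit versus DMSO.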

Measured: outcome

N#Cc1c(Cl)cccc1Cl
not listed: [17] | [18] | [19]
inactive: all other assays above

CCCC(=NOCC)C1=C(O)CC(CC(C)SCC)CC1=O (configuration not stated)
not listed: [18] | [19]
inactive: all other assays above

CC(C)NC(=O)N1CC(=O)N(c2cc(Cl)cc(Cl)c2)C1=O
not listed: [5] | [19]
inactive: all other assays above

CCOP(=S)(OCC)Oc1nc(Cl)n(C(C)C)n1
not listed: [5] | [18] | [19]
inactive: all other assays above

CNC(=O)N(C)c1nnc(C(C)(C)C)s1
not listed: [18] | [19]
inactive: all other assays above

COC(=O)NS(=O)(=O)c1ccc(N)cc1
not listed: [5] | [6]
inactive: all other assays above

COP(=S)(OC)Oc1ccc([N+](=O)[O-])c(C)c1
not listed: [6] | [19]
inactive: all other assays above

CCSC(=O)N1CCCCCC1
not listed: [5] | [6] | [17] | [18]
inactive: all other assays above
